Results published in the supplement of paper PMC3545927.
The list shows a part of the results. No count for the full screen is at hand.

Target: furin, P09958
Assay: furin cleavage Z-score vs untreated control; higher = more cleavage, active = 3.5 or more, inactive = 1 or less, 8 variable residues between constant flanks
Procedure: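 Multiplexed peptide-cDNA fusion cleavage assay. 8-mer variable peptides flanked by constant Cys-Ala (N-term) and Ala-Gly-Asn-Ala-Ser-Ala-Ser-Ala (C-term) and conjugated to a cDNA oligonucleotide were bead-immobilised via the N-terminus. They were treated with purified furin at a 1:10 enzyme:substrate ratio in 50 mM HEPES pH 7.5, 1 mM CaCl2, 100 mM NaCl for 7.5, 15 or 30 min. Released cDNA was counted by next-generation sequencing, and log counts versus no-furin controls were lowess-adjusted and converted to robust Z-scores.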

furin, P09958, sequence (P09958 whole entry): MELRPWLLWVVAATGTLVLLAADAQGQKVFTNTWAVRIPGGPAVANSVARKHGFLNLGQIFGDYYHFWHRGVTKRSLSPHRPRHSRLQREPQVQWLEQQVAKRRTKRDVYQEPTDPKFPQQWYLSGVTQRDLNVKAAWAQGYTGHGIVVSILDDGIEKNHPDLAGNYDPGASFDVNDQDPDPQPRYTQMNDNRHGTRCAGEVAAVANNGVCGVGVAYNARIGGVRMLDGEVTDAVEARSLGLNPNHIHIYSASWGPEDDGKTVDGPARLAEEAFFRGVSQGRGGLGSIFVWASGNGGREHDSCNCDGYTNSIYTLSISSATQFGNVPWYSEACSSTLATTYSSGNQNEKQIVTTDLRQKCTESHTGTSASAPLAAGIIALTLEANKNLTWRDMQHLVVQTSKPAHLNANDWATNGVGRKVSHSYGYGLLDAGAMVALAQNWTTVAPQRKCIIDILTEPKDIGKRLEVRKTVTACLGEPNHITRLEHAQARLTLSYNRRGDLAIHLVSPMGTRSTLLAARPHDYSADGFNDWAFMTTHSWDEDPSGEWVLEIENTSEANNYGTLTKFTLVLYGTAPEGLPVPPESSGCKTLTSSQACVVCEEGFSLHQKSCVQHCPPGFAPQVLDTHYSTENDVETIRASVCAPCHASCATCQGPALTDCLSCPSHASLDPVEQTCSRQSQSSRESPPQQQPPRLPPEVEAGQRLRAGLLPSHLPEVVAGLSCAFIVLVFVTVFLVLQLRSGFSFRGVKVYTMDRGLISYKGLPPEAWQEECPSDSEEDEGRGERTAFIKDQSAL

Row | Sequence | furin cleavage Z-score (7.5 min) | furin cleavage Z-score (15 min) | furin cleavage Z-score (30 min)
1 | CALPCRPQRSAGNASASA [FS-612] | 0.0451 (inactive) | 0.649 (inactive) | 1.4
2 | CAPPQRTQRSAGNASASA [FS-1049] | 4.31 (active) | 5.78 (active) | 6.79 (active)
3 | CAPPQKAKRSAGNASASA [FS-70] | 10.3 (active) | 12.4 (active) | 10.2 (active)
4 | CAKPSKLKRSAGNASASA [FS-546] | 7.13 (active) | 8.9 (active) | 7.35 (active)
5 | CAPAQRLARSAGNASASA [FS-1471] | 10.2 (active) | 11.3 (active) | 9.54 (active)
6 | CAHPSPLKRSAGNASASA [FS-597] | -0.0472 (inactive) | 2.27 | 1.02
7 | CAEIVTSTWVAGNASASA [HC2164] | -0.266 (inactive) | -1.49 (inactive) | 1.35
8 | CAVVCCSMSPAGNASASA [HC2099] | -0.463 (inactive) | -1.06 (inactive) | -1.28 (inactive)
9 | CAREARGSSRAGNASASA [FS-2907] | -0.25 (inactive) | -0.261 (inactive) | -1.18 (inactive)
10 | CAEKTTPCSGAGNASASA [HC1974] | -1.24 (inactive) | -0.951 (inactive) | -0.151 (inactive)
11 | CALGLLQTASAGNASASA [HC1027] | -0.682 (inactive) | -0.203 (inactive) | 0.0385 (inactive)
12 | CAVMAQLLRIAGNASASA [HC327] | -0.76 (inactive) | -0.535 (inactive) | -1.17 (inactive)
13 | CAEVVTSTCVAGNASASA [HC2240] | -0.298 (inactive) | -0.394 (inactive) | -0.1 (inactive)
14 | CANPSVAATLAGNASASA [HC788] | -2.1 (inactive) | 0.787 (inactive) | 0.461 (inactive)
15 | CAQPHRAQRSAGNASASA [FS-1153] | 6.97 (active) | 6.29 (active) | 6.74 (active)
16 | CAKNIRRGRSAGNASASA [FS-342] | 8.62 (active) | 9.43 (active) | 6.74 (active)
17 | CAEYRRRGRSAGNASASA [FS-1123] | 4.99 (active) | 5.3 (active) | 5.5 (active)
18 | CAEDTTPCSGAGNASASA [HC1971] | 0.299 (inactive) | -1.06 (inactive) | -0.5 (inactive)
19 | CAADGGCSGGAGNASASA [HC811] | -1.33 (inactive) | -0.697 (inactive) | -0.396 (inactive)
20 | CAERVTSTWVAGNASASA [HC2173] | -0.173 (inactive) | -0.632 (inactive) | -2.09 (inactive)
21 | CARPKKRAETAGNASASA [FS-1760] | -0.848 (inactive) | 2.01 | 0.187 (inactive)
22 | CARPRRLSTAAGNASASA [FS-3022] | -0.374 (inactive) | 0.291 (inactive) | 1.13
23 | CARPPRSATAAGNASASA [FS-2058] | 1.66 | 4.98 (active) | 3.61 (active)
24 | CARTGRSIVYAGNASASA [FS-2465] | 2.57 | 5.05 (active) | 6.39 (active)

Row | Sequence | furin cleavage Z-score (7.5 min) | furin cleavage Z-score (15 min) | furin cleavage Z-score (30 min)
25 | CARTGRSREVAGNASASA [FS-3105] | 0.737 (inactive) | -1.37 (inactive) | 1.18
26 | CARPVRGIHTAGNASASA [FS-3030] | 1.52 | 0.149 (inactive) | 3.15
27 | CARPPRSIVTAGNASASA [FS-2439] | 2.64 | 4.75 (active) | 6.76 (active)
28 | CAAAPGAATAAGNASASA [HC1071] | -1.75 (inactive) | 0.135 (inactive) | -1.91 (inactive)
29 | CACPNSSIVYAGNASASA [HC264] | 0.0997 (inactive) | 0.251 (inactive) | -0.406 (inactive)
30 | CARPPRSPDHAGNASASA [FS-2740] | 4.56 (active) | 5.51 (active) | 4.52 (active)
31 | CARPQRLIDHAGNASASA [FS-3020] | -0.401 (inactive) | -0.141 (inactive) | -0.235 (inactive)
32 | CASGTFPINAAGNASASA [HC1189] | -0.56 (inactive) | -1.29 (inactive) | -0.783 (inactive)
33 | CAGGCSGGAYAGNASASA [HC812] | 0.0451 (inactive) | -0.928 (inactive) | -1.91 (inactive)
34 | CAFLVQAWKSAGNASASA [HC1472] | -0.545 (inactive) | -1.14 (inactive) | 0.129 (inactive)
35 | CAPPGDPPQPAGNASASA [HC1545] | 0.491 (inactive) | -1.28 (inactive) | -0.552 (inactive)
36 | CAVQWMNRLIAGNASASA [HC1117] | -0.371 (inactive) | -0.656 (inactive) | -0.702 (inactive)
37 | CATYSRCGSGAGNASASA [HC457] | -0.645 (inactive) | -0.493 (inactive) | 0.00889 (inactive)
38 | CAAILHTPGCAGNASASA [HC270] | 0.368 (inactive) | 1.18 | -0.0199 (inactive)
39 | CARPPRGFQPAGNASASA [FS-3019] | -1.18 (inactive) | -0.836 (inactive) | -0.248 (inactive)
40 | CARPPRSTCQAGNASASA [FS-2580] | 2.35 | 3.89 (active) | 3.84 (active)
41 | CARPPREEGKAGNASASA [FS-2438] | -0.719 (inactive) | -0.617 (inactive) | -0.558 (inactive)
42 | CARGPRSATHAGNASASA [FS-1894] | 3.56 (active) | 2.79 | 2.67
43 | CARLLRDADDAGNASASA [FS-2278] | -0.832 (inactive) | -0.574 (inactive) | -0.464 (inactive)
44 | CARLLRSLTHAGNASASA [FS-2993] | 1.05 | 3.14 | 4.05 (active)
45 | CARGPRSSSAAGNASASA [FS-1712] | -0.135 (inactive) | -0.114 (inactive) | -1.14 (inactive)
46 | CARGPRSYPHAGNASASA [FS-2935] | -0.268 (inactive) | 1.01 | 0.916 (inactive)
47 | CARLRRLLWIAGNASASA [FS-2044] | -1.02 (inactive) | -0.859 (inactive) | 0.923 (inactive)
